Most compounds without a hit are left out; they make up all but 3.7% or so of the library.
BRCA1 expr up = activators of BRCA1 expression | AID 624202 | hit rate 1.1% among 380,000 | MCF7-BRCA1-FFLuc reporter, luminescence, 48 h; response scale: scaled: vehicle 0%, 10 µM genistein 100% | Potency, µM (titrated, usually from 46.1 µM), usual class: activators; also: nearly all actives have a fitted effect of over 80% in size
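First, MCF7-BRCA1-FFLuc cells (2000/well) attach for 2 h; next, compounds are pin-added and incubated 48 h at 37 °C; finally, luciferase reagent is added and luminescence read after 15 min.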
RGS4 inhibitor = blocks human RGS4-accelerated GTP hydrolysis; Transcreener GDP fluorescence polarization, RGS4-accelerated GTP hydrolysis; Potency, µM (series often up to 114 µM), actives largely listed as inhibitors; hit rate 0.039% among 390,000; also: nearly all actives have a fitted effect of over 75% in size
Target sequence (P49798 whole entry, looked up): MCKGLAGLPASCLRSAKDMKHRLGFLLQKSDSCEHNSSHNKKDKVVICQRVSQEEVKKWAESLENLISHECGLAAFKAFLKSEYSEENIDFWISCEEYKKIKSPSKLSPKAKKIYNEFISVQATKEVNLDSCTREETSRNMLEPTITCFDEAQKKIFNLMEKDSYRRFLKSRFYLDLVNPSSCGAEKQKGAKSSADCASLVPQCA
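MLSMR compounds (23 nl, pin-transferred) preincubated 10 min at room temperature with a 500nM (2x) first reagent, then RGS4 at 900nM (2x) plus Transcreener GDP mix added; fluorescence polarization (620/688 nm) read before and after 90 min at 30 °C.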
PTHR1 agonist = PTHR1 (human) receptor agonism | Potency, µM (highest dose often 115 µM), actives largely listed as activators | hit rate 0.075% among 410,000 | AID 743266 | HEK293 GP2 PTHR1 cells, GloSensor cAMP luminescence, 1 h | Q03431; also: nearly all actives have a fitted effect of over 55% in size
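HEK-293-derived GP2 cells expressing PTHR1 and a GloSensor cAMP reporter, 3,000/well, plated overnight, given luciferin plus IBMX (each 0.5 mM as added) for 1 h at 37 °C, then compound for 1 h at 37 °C. Luminescence was read after 15 min at room temperature.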
DRD3 antagonist = antagonists of human D3 dopamine receptor; P35462; D3R cells, DiscoveRx beta-arrestin luminescence, antagonist mode; active compounds read low; max response, negative = inhibition, %; hit rate 2.5% among 360,000; AID 652054; in the data active = max response below about -50%; inconclusive = no clear call, values can overlap the other calls
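Cells plated overnight at 1500 cells/well, then exposed to library compounds with dopamine controls for 90 minutes at 37 degrees C. DiscoveRx reagent added for 30–60 minutes at room temperature; luminescence read, quantitative HTS format.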
D3 ag = activates the human D3 dopamine receptor; P35462; D3R DiscoveRx beta-arrestin cells, luminescence, 90 min; max activation, %; hit rate 0.58% among 410,000; AID 652048; in the data active = max activation above about 30%
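Cells at 1500/well, incubated overnight, then treated with pinned compounds (dopamine as control) for 90 min at 37 degrees C. DiscoveRx reagent added for 30 - 60 minutes at room temperature; luminescence read.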
B2AR arrestin = beta2AR (human) beta-arrestin recruitment activity. P07550. beta-arrestin recruitment to beta2AR, cell-based reporter. Potency, µM (titrated, usually from 46.1 µM), actives largely listed as activators. hit rate 0.02% among 330,000. AID 492947; also: nearly all actives have a fitted effect of over 65% in size
Target sequence (P07550 whole entry, looked up): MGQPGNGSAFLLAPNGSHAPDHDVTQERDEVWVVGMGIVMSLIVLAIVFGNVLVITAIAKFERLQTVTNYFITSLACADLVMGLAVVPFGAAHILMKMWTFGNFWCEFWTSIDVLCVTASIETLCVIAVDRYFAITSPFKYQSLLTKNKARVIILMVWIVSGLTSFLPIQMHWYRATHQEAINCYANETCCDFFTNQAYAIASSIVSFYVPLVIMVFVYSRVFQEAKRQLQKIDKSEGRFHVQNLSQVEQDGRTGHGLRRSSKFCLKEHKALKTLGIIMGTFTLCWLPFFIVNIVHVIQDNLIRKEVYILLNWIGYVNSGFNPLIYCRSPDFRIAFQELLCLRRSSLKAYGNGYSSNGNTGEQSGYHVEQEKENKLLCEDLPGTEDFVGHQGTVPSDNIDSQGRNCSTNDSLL
Numbers stand for hits; 0 = inactive; ? = inconclusive; - = no result shown; ! = not confirmed by another sample; [ ] = dose if it differs, or a comment. Unless noted, calls follow the shape of the dose curve; as a rule, active = well fitted curve in the direction sought with a large enough effect; inconclusive = small, poorly fitted or top-dose-only effect, or another doubt; inactive = no such curve, though single readings can be large; an effect the other way counts as inactive or inconclusive.

SMILES	BRCA1 expr up	RGS4 inhibitor	PTHR1 agonist	DRD3 antagonist	D3 ag	B2AR arrestin
COc1ccc(NC(=O)c2cccc3c(-c4ccc(OC)cc4C)coc23)cc1	0	-	0	0	0	-
COc1cccc(-c2csc(NC(C)=O)n2)c1	13µM	0	0	0	0	0
CCc1nn2c(=O)cc(COC(=O)c3ccco3)nc2s1	0	0	0	-	0	-
CC(C)OCCCN1C(=O)c2[nH]nc(-c3ccccc3O)c2C1c1cccc(OCc2ccccc2)c1 (stereo unspecified)	-	0	0	-	30	-
O=C(c1ccc2c(c1)OCO2)C1CCCN(Cc2cccc(C(F)(F)F)c2)C1 (stereo unspecified)	0	0	0	-115.0	0	0
COc1cccc(NC(=O)c2ccccc2)c1	8.9µM	0	0	0	0	0
CN(CCOCCOc1ccc2ccccc2c1)Cc1ccccc1	0	0	0	-64	0	0
CC(C)n1cc(CN2CCC(n3nccc3NC(=O)CCCc3ccccc3)CC2)cn1	0	0	0	-69	0	0
COc1ccc(C(=O)NC(=S)NC(C)C)cc1Br	0	0	0	0	0	0
O=C(Nc1ccc(CN2CCOCC2)cc1)c1ccc(Cl)cc1	13µM	0	0	0	0	0
Cc1sc2ccccc2[n+]1CCCC[n+]1c(C)sc2ccccc21	0	-	-	-	-	-
O=C(Nc1ccc2oc(-c3cccc4ccccc34)nc2c1)c1ncn[nH]1	2.24µM	0	0	0	0	0
Nc1cc(=O)[nH]c(SCc2ccc(Cl)cc2Cl)n1	0	0	0	0	30	0
O=C1c2ccccc2CC[C@H]1CNCCc1ccc(O)cc1	-	4.23µM	-	-	-	-
Oc1ccc(Nc2nc(N3CCCC3)c3ccccc3n2)cc1	0	?	0	-70.6	0	0
Cc1nnc2c3ccccc3ccn12	0	0	0	0	0	-
COc1ccccc1NS(=O)(=O)c1ccc(C(=O)NCC2(N(C)C)CCCCC2)cc1	0	0	0	0	0	0
O=C(COc1ccccc1)OCc1cc(=O)n2nc(C3CC3)sc2n1	0	0	0	-	74	-
COc1cccc(CN2CCN(c3ncccn3)CC2)c1OC	0	0	0	0	0	0
CCOc1ccccc1NC(=O)CCCc1nc(-c2ccccc2Cl)no1	-	0	0	-	0	-
Cc1cc(C)c(C)c(OCCCCN2CCCCC2)c1	0	0	0	-55	0	0
Cc1ccc(CNC(=O)CCNS(=O)(=O)c2ccc3c(c2)CCCC(=O)N3)cc1	0	0	0	-	0	-
COC(=O)Cn1c(SCc2ccccc2)nc2ccccc21	7.9µM	0[11.4 µM]	0	0	0	0
O=C(Nc1ccccc1)c1[nH]ncc1[N+](=O)[O-]	0	0	0	-63	0	0
O=C(COC(=O)Cn1cnc2ccccc21)Nc1ccc(F)c(F)c1	0	0	0	0	0	0
SMILES	BRCA1 expr up	RGS4 inhibitor	PTHR1 agonist	DRD3 antagonist	D3 ag	B2AR arrestin
Cn1c(=O)n(C)c2cc([N+](=O)[O-])c(N3CCN(C(=O)c4cccc(F)c4)CC3)cc21	0	0	0	?	0	0
O=c1cc2nc(-c3cccs3)nc(SCCOc3ccc(Cl)cc3)n2[nH]1	-	0	0	-	0	-
CC(C)c1ccc(NC(=O)Nc2nnc([C@H]3C[C@H](O)[C@@H](CO)O3)s2)cc1	0	-	0	0	0	-
Cc1cccc2c(=O)c(C(=O)NCCc3ccccc3)c[nH]c12	0	0	0	0	0	0
COC(=O)c1c(C)c(OC(=O)c2c(C)cc(O)c(C=O)c2O)cc(C)c1O	0	0	0	0	0	-
COc1ccc(/C=N/Nc2ccccn2)c(OC)c1OC	11µM	0	0	0	0	0
CS(=O)(=O)N1CCC(N2CCN(Cc3ccc(F)cc3)C(=O)C2=O)CC1	-	0	0	-	0	-
Cc1cc(-c2ccc(C(=O)O)s2)cnc1N	7.1µM	0	0	0	0	0
CC(C)C(=O)NC(c1ccccc1)c1cc([N+](=O)[O-])c2cccnc2c1O (stereo unspecified)	0	0	0	-77	0	0
O=C(Nc1ccc2c(c1)OCO2)c1csc([C@@H]2C[C@H](O)[C@@H](CO)O2)n1	0	-	0	0	0	-
CCc1ccc(S(=O)(=O)NCc2cccs2)cc1	0	0	0	-64.7	0	0
COCCNCC#CCOc1ccc(OC)cc1	0	0	0	0	0	0
CC(=O)Nc1ccccc1C	0	0	0	0	0	0
COc1ccc(OCCN(C)Cc2ccccc2)cc1	0	0	0	?	0	0
CC#CCCCC(=O)Nc1ccccc1C(=O)O	11.2µM	0	0	0	0	0
O=C(COC(=O)Cc1n[nH]c(=O)c2ccccc12)NNC(=O)c1ccc(Br)cc1	0	0	0	?	0	0
Cc1ccc(CS(=O)(=O)CCC(=O)NCc2ccccc2Cl)cc1	0	0	0	0	0	0
OCC1O[C@H]([S-])[C@H](O)[C@@H](O)[C@@H]1O.[Au+] (stereo partly specified)	-	0.6µM	-	-	-	-
Cn1nnc(NC(=S)NC(=O)c2cc(Cl)ccc2Cl)n1	0	0	0	-70.0	0	0
CC1CC(C)CN(CCCNC(=O)CCC(=O)N2CCOc3ccccc32)C1 (stereo unspecified)	0	0	0	0	0	0
Fc1cccc(CSc2ccc(-c3ccc4c(c3)OCO4)nn2)c1	0	0	0	0	0	0
O=C1C2C(C(=O)N1/N=C/c1cc(Br)cc([N+](=O)[O-])c1O)C1C=CC2C12CC2 (stereo unspecified)	0	0	0	-69.6	0	0
CC(OC(=O)c1ccc(-n2cnnn2)cc1)C(=O)N(C)c1ccccc1 (stereo unspecified)	0	0	0	0	0	0
COc1ccc(CCN2C(=O)N(c3ccc(C)cc3)C(=O)C2CC(=O)Nc2ccc(OC)cc2)cc1 (stereo unspecified)	-	0	0	-	0	-
CC(C)c1ccc(/C=C/C(=O)NC(=S)Nc2ccc(CN3CCOCC3)cc2)cc1	0	0	0	0	0	0

Screening data as filed in PubChem BioAssay.
